Source: PubChem BioAssay
Rows were chosen to be rich in hits. Some 15% of all compounds tested hit in one or more screens of this group.
DT40 TDP1 CPT = qHTS for Inhibitors of human tyrosyl-DNA phosphodiesterase 1 (TDP1): qHTS in cells in presence of CPT; 420,000 compounds, 12% hits; chicken DT40 Tdp1-/-;hTDP1 cells + 20 nM CPT, ATP luminescence, 48 h; Potency, µM (titrated, usually from 46.2 µM), for the others: at the highest dose activity change, negative = growth inhibition, actives largely listed as inhibitors; further: nearly all actives have a fitted effect of over 55% in size
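Chicken DT40 Tdp1-/- cells complemented with human TDP1, 400 cells/well, exposed to compounds plus 20 nM camptothecin for at least 48 h at 37 C; viability read as ATP content by CellTiter-Glo luminescence.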
DT40 TDP1 no CPT = qHTS for Inhibitors of human tyrosyl-DNA phosphodiesterase 1 (TDP1): qHTS in cells in absence of CPT. DT40 Tdp1-/- hTDP1 cells, no CPT, ATP luminescence, 48 h. Potency, µM (top dose mostly 46.2 µM), inactives show at the top dose activity change, negative = growth inhibition, usual class: inhibitors. 420,000 compounds, 15% hits. AID 686978, 2013; further: nearly all actives have a fitted effect of over 55% in size
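No-CPT arm: Tdp1-/-;hTDP1 DT40 cells (400/well) plus compounds, incubated ≥48 hr at 37 °C. Readout CellTiter-Glo luminescence.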
12-LOX inh = Primary qHTS assay for inhibitors of human arachidonate 12S-lipoxygenase (ALOX12): Round 2; Polyunsaturated fatty acid lipoxygenase ALOX12 (Homo sapiens), P18054; purified 12hLO, xylenol orange hydroperoxide absorbance; Potency, µM (top dose mostly 108 µM), inactives show at the top dose activity change, negative = inhibition, usual class: inhibitors; 580,000 compounds, 1.1% hits; AID 1671190, 2021
Target sequence (P18054 whole entry, looked up): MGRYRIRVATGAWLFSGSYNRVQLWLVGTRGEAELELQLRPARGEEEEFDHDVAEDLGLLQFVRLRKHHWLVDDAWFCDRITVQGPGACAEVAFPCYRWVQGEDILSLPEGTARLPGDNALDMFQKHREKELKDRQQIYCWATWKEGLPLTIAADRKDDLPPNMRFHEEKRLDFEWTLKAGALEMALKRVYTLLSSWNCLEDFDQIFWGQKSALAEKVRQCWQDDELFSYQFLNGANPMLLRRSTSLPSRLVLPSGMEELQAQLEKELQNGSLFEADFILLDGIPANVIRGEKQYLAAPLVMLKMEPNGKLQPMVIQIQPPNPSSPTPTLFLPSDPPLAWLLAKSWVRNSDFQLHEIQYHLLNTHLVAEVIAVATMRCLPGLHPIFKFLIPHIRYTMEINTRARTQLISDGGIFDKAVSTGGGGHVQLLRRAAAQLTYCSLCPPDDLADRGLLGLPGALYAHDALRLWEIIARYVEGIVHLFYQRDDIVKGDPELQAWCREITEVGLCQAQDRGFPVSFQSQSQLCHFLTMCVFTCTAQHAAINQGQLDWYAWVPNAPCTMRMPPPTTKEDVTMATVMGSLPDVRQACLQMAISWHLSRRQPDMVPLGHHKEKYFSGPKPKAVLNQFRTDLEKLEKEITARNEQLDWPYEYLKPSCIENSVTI
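Purified human 12hLO at 150 nM in 25 mM Hepes, 0.01% Triton X-100, pH 7.0, preincubated 15 min at room temperature with compound. Reaction started with 40 uM arachidonic acid, 30 min at room temperature. Hydroperoxide measured by Fe-xylenol orange, 573/405 nm absorbance ratio.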
RORgamma inh = qHTS for inhibitors of ROR gamma transcriptional activity | Nuclear receptor ROR-gamma (Mus musculus), P51450 | Drosophila S2 Gal4-RORgamma UAS-luciferase reporter, 20 h | Potency, µM (series often up to 53.6 µM), for inactives: at the top dose activity change, negative = inhibition, actives largely listed as inhibitors | 310,000 compounds, 5.4% hits | AID 2551, 2010; further: nearly all actives have a fitted effect of over 60% in size
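A Gal4/UAS one-hybrid system in insect cells: metallothionein-promoter Gal4–ROR gamma fusion plus Photinus luciferase reporter. Copper sulfate 700 uM final, 20 hr ambient incubation, luminescent detection after 10 min with reagent.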
VP16 counter = VP16 counterscreen qHTS for inhibitors of ROR gamma transcriptional activity. Drosophila S2 Gal4-VP16 UAS-luciferase, luminescence, 20 h. Potency, µM (highest dose often 53.6 µM), without a hit: top-dose activity, negative = inhibition, usual class: inhibitors. 310,000 compounds, 3.5% hits;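 further: Gal4-VP16 expression switched on by copper sulfate through the metallothionein promoter; nearly all actives have a fitted effect of over 50% in size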
ELG1 DNA repair = qHTS screen for small molecules that inhibit ELG1-dependent DNA repair in human embryonic kidney (HEK293T) cells expressing luciferase-tagged ELG1 | AID 504467, 2011 | Potency, µM (highest dose often 46.1 µM), for the others: top-dose activity change, negative = inhibition, hits mostly inhibitors | HEK293T ELG1-luciferase reporter, luminescence, 16 h; DNA damage induced by 5-fluorouridine | 330,000 compounds, 2.3% hits; further: nearly all actives have a fitted effect of over 55% in size
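Quantitative HTS, concentration-response format. 2,000 cells/well co-treated with 5-fluorouridine and compound, 16 hr in 5% CO2 at 37 °C; ONE-Glo luminescence read after 30 min.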
Starred values were filed as active, the others as inactive; ? = inconclusive; . = no result given; [ ] = dose if it differs, or a comment. The call rests on the fitted dose curve; in most records, active means well fitted curve in the direction sought with a large enough effect; inconclusive means small, poorly fitted or top-dose-only effect, or another doubt; inactive means no such curve, though single readings can be large; an effect the other way counts as inactive or inconclusive. On the % scale 0 is the no-effect control and ±100 the full control effect; potency means the concentration at half of the fitted maximal effect.

SMILES	DT40 TDP1 CPT	DT40 TDP1 no CPT	12-LOX inh	RORgamma inh	VP16 counter	ELG1 DNA repair
O=C(O)c1ccc(N2CC3CC(C2)c2cccc(=O)n2C3)c(NC(=S)Nc2ccc(Br)cc2)c1 (configuration not stated)	?	?	40µM*	?	-7%	-1%
COc1cccc(N2CCN(c3ncnc4c3c(-c3ccccc3)cn4-c3cccc(C(F)(F)F)c3)CC2)c1	-15%	?	-22%	.	.	.
COc1ccc(C2CC(c3ccccc3)=NN2c2ccc(/C=N/NC(=O)c3ccncc3)cc2)cc1 (configuration not stated)	?	?	-1%	3.2µM*	7.1µM*	?
CC(=O)Nc1ccc(-c2ccnc3c2CC(C)(C(=O)Nc2cccc(OC(F)(F)F)c2)O3)cc1 (configuration not stated)	?	16µM*	?	.	.	.
Cc1cnccc1CN(C)Cc1ccc2c(C)cc(=O)oc2c1	.	.	-2%	.	.	.
Cc1ccc2nc(Nc3nc(C)cc(C(F)(F)F)n3)nc(C)c2c1	8%	?	35%	-23%	?	-5%
O=C1N[C@@H](Cc2ccccc2)C(=O)N2[C@H]1C[C@]1(Br)c3ccccc3N(S(=O)(=O)c3ccc(F)cc3)[C@H]21	18µM*	?	?	.	.	.
CN(Cc1ccc(F)cc1)C(=O)c1cccc(S(=O)(=O)N2CCN(c3ccccc3)CC2)c1	?	23µM*	?	.	.	18µM*
Cc1ccc(CNC(=O)C(=O)NCC(c2cccnc2)N2CCN(c3ccccc3F)CC2)cc1 (configuration not stated)	13µM*	5.8µM*	-5%	.	.	.
Clc1ccccc1-c1nn2c(-c3cc(-c4ccccc4)n[nH]3)nnc2s1	13µM*	11µM*	.	.	.	.
O=C1NC(C(=O)N2CCN(Cc3ccc(F)cc3F)CC2)Cn2cccc21 (configuration not stated)	.	.	9%	.	.	.
Cc1nnc(NC(=O)CCn2cnc3ccccc3c2=O)s1	-19%	0%	0%	-18%	0%	7%
Cc1ccc(C)n1-c1nnc(N2CCCC(C(=O)Nc3ccc(C(C)C)cc3)C2)s1 (configuration not stated)	21µM*	13µM*	?	.	.	.
Cc1ccc(NC(=O)CSc2ccc3c(c2)OCCO3)c(O)c1	18µM*	?	0%	6%	22%	4%
CCCOc1ccc(C(O)C(CN2CCOCC2)c2ccccc2)cc1 (configuration not stated)	10%	-12%	-30%	7%	-6%	-4%
COc1ccc(S(=O)(=O)N2CC(=O)Nc3ccccc32)cc1Cl	-5%	-3%	6.3µM*	.	.	-2%
O=C(Nc1ccc(F)c(Cl)c1)c1cc(C2CCCCN2C(=O)c2ccccc2)on1 (configuration not stated)	8.2µM*	6.5µM*	25%	.	.	.
Cc1ccc(S(=O)(=O)N2CCN(C(=O)c3cc4cc(C)ccc4nc3C)CC2)c(C)c1	.	.	-27%	.	.	.
COc1cc(NC(=O)Cn2cccc2-c2nc(-c3ccc(F)cc3)no2)cc(OC)c1	.	.	-22%	.	.	.
CN(Cc1ccc(C(=O)NC2CC2)cc1)c1nc2ccccc2o1	.	.	-38%	.	.	.
CCOc1ccccc1NS(=O)(=O)c1ccc(-c2cnc(C3CC3)o2)cc1	0.0082µM*	0.023µM*	-5%	?	-10%	-27%
COc1ccc(C(=O)N/C(=C\c2ccc(-c3cccc([N+](=O)[O-])c3)o2)C(=O)NCCCN2CCOCC2)cc1	?	16µM*	?	.	.	.
O=C(Nc1ccc(N2CCCC2)c(Cl)c1)c1ccc(Br)o1	18µM*	?	?	34%	14%	?
C=C(c1ccccc1)c1ccc(N(C)C)cc1	-22%	-37%	?	8%	6%	0%
CCN1C(=O)[C@@H]2[C@@H](c3ccc(-c4cccc(Cl)c4)c(OC)c3)N3CCCC[C@@]3(C(=O)OC)[C@@H]2C1=O	?	16µM*	8%	.	.	-3%
SMILES	DT40 TDP1 CPT	DT40 TDP1 no CPT	12-LOX inh	RORgamma inh	VP16 counter	ELG1 DNA repair
CCOCCN1C(=O)COC[C@@H]1[C@H](O)c1ccc(NC(=O)C2CC2)cc1	.	.	42%[176 µM]	.	.	.
O=c1c2oc3ccccc3c2[nH]c(=S)n1-c1ccc(F)cc1	2%	-5%	?	4µM*	?	13%
O=C(/C=C/c1ccccc1)NC(NC(=S)Nc1cc(Cl)ccc1Cl)C(Cl)(Cl)Cl (configuration not stated)	5.2µM*	5.2µM*	4%	15%	2%	-2%
COc1ccc(-c2cc(C(=O)N3CCCCCC3)c3cc(C)ccc3n2)cc1	?	?	6%	?	17%	8%
CCC(=O)N1CCc2c(C(=O)NCc3cccc(OC)c3OC)cccc21	.	.	39%	.	.	.
CCc1nc(N)nc(N)c1-c1ccc(Cl)c([N+](=O)[O-])c1	0.18µM*	0.052µM*	0%	.	.	.
CCOc1ccc(-c2nc(C3CC(=O)N(c4ccc(Cl)cc4)C3)no2)cc1OCC (configuration not stated)	.	.	13%	.	.	.
C=CCN1C(=O)[C@@H]2Cc3c([nH]c4ccccc34)C(c3cc(OC)c(OC)c(OC)c3)N2C1=S (some centres not stated)	?	?	-46%	0%	5%	-3%
Cc1ccc(O)c(/C=N/NC(=O)CN2CCCC2)c1	?	?	8%	13µM*	?	-6%
COc1ccc(C)cc1Nc1n[n+](-c2ccccc2)c(-c2c(OC)ccc3ccccc23)s1	5.8µM*	5.2µM*	?	.	.	-28%
CCOC(=O)N1CCN(S(=O)(=O)c2ccc(C)cc2)C1c1ccc(OC)cc1 (configuration not stated)	?	?	-22%	-11%	1%	?
COCCCNC(=O)N1CCC2(CC1)CC(N(Cc1ccc(F)cc1)C1CC1)CCO2 (configuration not stated)	.	.	38%	.	.	.
CN(C)c1cccc(C(=O)Nc2ccc(Nc3ccccc3)cc2)c1	.	.	39%	.	.	.
COCCN(Cc1ccccc1)C(=O)c1cccc(S(=O)(=O)N2CCN(c3ccccc3)CC2)c1	?	16µM*	5%	.	.	15µM*
O=C(COc1ccc2c(=O)c(Oc3ccc(F)cc3)coc2c1)NCc1ccccc1	.	.	9%	.	.	.
O=c1c2ccccc2c(C=Nc2ccccc2O)c(O)n1-c1nccs1	-29%	?	8%	?	?	16µM*
Cc1cccc(C2CC(=O)c3cnn(-c4nc5ccccc5[nH]4)c3C2)c1 (configuration not stated)	.	.	23%	.	.	.
COc1ccccc1-c1ccc2ncnc(NCc3cnc(C)cn3)c2c1	?	18µM*	0%	?	?	.
COC(=O)C1(Cc2cc(-c3cccc(Br)c3)no2)CCN(C(=O)OC(C)(C)C)CC1	?	?	-5%	-1%	-4%	-16%
CCNC(=O)C(C)Sc1nnc(-c2cccs2)n1C1CC1 (configuration not stated)	.	.	-8%	.	.	.
Cc1cc(C)nc(NC(=O)CN2C(=O)c3ccccc3S2(=O)=O)n1	4%	-10%	-14%	.	.	?
